# Source: PubChem BioAssay (NCI)
# Where “and” joins values, the source holds several entries; their conditions need not be identical. Equal values may be shown once. This is part of a sample that, as a whole, favours compounds with a hit. Of some 83,000 tested, about 20% had one in any assay.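 Step 1: grow cells in 96-well plates. Step 2: add test compound at a single concentration. Step 3: incubate 48 h. Step 4: record percent growth.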 Calls of active or inactive are those of the source. How the source made its calls: active means growth percent below 10; inactive means the rest.
# Tests used:
# Assay in all cases: NCI-60 one-dose screen, 48 h (100 = growth as untreated, 0 = no growth, -100 = all killed)
# Settings in all cases: 10 µM unless noted
# [1] = tested on: SK-MEL-2 melanoma
# [2] = tested on: EKVX NSCLC
# [3] = tested on: SN12C renal
# [4] = tested on: UO-31 renal
# [5] = tested on: TK-10 renal
# [6] = tested on: ACHN renal
# [7] = tested on: CAKI-1 renal
# [8] = tested on: A498 renal
# [9] = tested on: HL-60(TB) leukemia
# [10] = tested on: CCRF-CEM leukemia
# [11] = tested on: SR leukemia
# [12] = tested on: RPMI-8226 leukemia
# [13] = tested on: OVCAR-8 ovarian
# [14] = tested on: OVCAR-5 ovarian
# [15] = tested on: SK-OV-3 ovarian
# [16] = tested on: IGROV1 ovarian
# [17] = tested on: OVCAR-3 ovarian
# [18] = tested on: HS 578T breast
# [19] = tested on: MOLT-4 leukemia
# [20] = tested on: OVCAR-4 ovarian
SMILES,growth [1],growth [2],growth [3],growth [4],growth [5],growth [6],growth [7],growth [8],growth [9],growth [10],growth [11],growth [12],growth [13],growth [14],growth [15],growth [16],growth [17],growth [18],growth [19],growth [20]
NC(=O)c1c(Br)c(Br)c(Br)c(Br)c1C(=O)O (tested in a mixture with another compound),101% (inactive) and 113% (inactive),108% (inactive) and 99.9% (inactive),87.8% (inactive) and 93.3% (inactive),72.4% (inactive) and 51.5% (inactive),122% (inactive) and 123% (inactive),92.7% (inactive) and 101% (inactive),92.8% (inactive) and 97.5% (inactive),113% (inactive),85% (inactive) and 68.2% (inactive),35.5% (inactive) and 79.4% (inactive),52.6% (inactive) and 86.2% (inactive),101% (inactive) and 97.9% (inactive),97.5% (inactive) and 96.6% (inactive),94.5% (inactive) and 97.3% (inactive),113% (inactive) and 102% (inactive),124% (inactive) and 110% (inactive),111% (inactive) and 112% (inactive),114% (inactive) and 115% (inactive),,
CCCCCCCCCCCCCCCC[N+](C)(C)Cc1ccccc1,25.2% (inactive) and -69% (active),15.8% (inactive) and -27.6% (active),5.04% (active) and -76.7% (active),54.3% (inactive) and 51% (inactive),8.74% (active) and -73.5% (active),55.1% (inactive) and 23.4% (inactive),84.4% (inactive) and 50.6% (inactive),36.2% (inactive) and 38.2% (inactive),-28.8% (active) and -47.8% (active),,5.4% (active) and -55% (active),-42.2% (active) and -50.1% (active),10.5% (inactive),24.7% (inactive) and -62.5% (active),31.6% (inactive) and -7.74% (active),-71.5% (active) and -87.3% (active),1.73% (active) and -74% (active),8.98% (active) and -27.8% (active),-1.12% (active) and -55.3% (active),3.33% (active) and -44.5% (active)
CCCCn1c(=O)c(C(=O)NCc2ccccc2Cl)c(O)c2ccccc21,94.3% (inactive),56.5% (inactive),76.7% (inactive),73.4% (inactive),84.3% (inactive),81.3% (inactive),79.6% (inactive),71.2% (inactive),60.7% (inactive),,60.4% (inactive),40.1% (inactive),81.1% (inactive),109% (inactive),80.8% (inactive),74.9% (inactive),78.9% (inactive),101% (inactive),58.4% (inactive),82.4% (inactive)
CN(C)c1ccc(C=C2C(=O)NC(=O)NC2=O)cc1,105% (inactive),92.4% (inactive),77.5% (inactive),92.9% (inactive),109% (inactive),89.3% (inactive),78.9% (inactive),58.2% (inactive),102% (inactive),115% (inactive),107% (inactive),,98.5% (inactive),77.9% (inactive),109% (inactive),,95.8% (inactive),91.7% (inactive),98.7% (inactive),116% (inactive)
c1ccc(CCN2CCCCC2)nc1,111% (inactive),102% (inactive),93.5% (inactive),96.4% (inactive),103% (inactive),91.6% (inactive),89.4% (inactive),107% (inactive),78.4% (inactive),83.6% (inactive),,94.3% (inactive),108% (inactive),98.6% (inactive),99.2% (inactive),107% (inactive),111% (inactive),109% (inactive),92.9% (inactive),99.3% (inactive)
N#CC(NC(=O)CCl)=C(Cl)Cl,51.5% (inactive),-45.3% (active),29% (inactive),-40% (active),-13.1% (active),-88.7% (active),-99.4% (active),63.4% (inactive),-58.3% (active),,-18.2% (active),-22% (active),-39.3% (active),44.4% (inactive),88.5% (inactive),-38.6% (active),-30.9% (active),14.8% (inactive),-33.6% (active),21.1% (inactive)
CC12CCC3C(CCC4CC(O)CCC43C)C1CCC2=O (stereo unspecified),91.7% (inactive),73.4% (inactive),102% (inactive),94.1% (inactive),108% (inactive),109% (inactive),81.5% (inactive),162% (inactive),92.3% (inactive),107% (inactive),86.1% (inactive),,99.9% (inactive),91.7% (inactive),126% (inactive),38.9% (inactive),100% (inactive),81.9% (inactive),83.1% (inactive),108% (inactive)
CCCC1CCCCC12C(=O)NC(=O)NC2=O (stereo unspecified),105% (inactive) and 99.8% (inactive),85.6% (inactive),101% (inactive) and 106% (inactive),84.3% (inactive) and 87.9% (inactive),92.9% (inactive) and 107% (inactive),104% (inactive) and 106% (inactive),94.8% (inactive) and 99.6% (inactive),70.3% (inactive) and 102% (inactive),121% (inactive) and 94.2% (inactive),109% (inactive) and 101% (inactive),91.8% (inactive),,107% (inactive) and 103% (inactive),97.8% (inactive) and 107% (inactive),94.7% (inactive) and 106% (inactive),,106% (inactive) and 105% (inactive),91.8% (inactive) and 106% (inactive),110% (inactive) and 97.1% (inactive),94.1% (inactive) and 104% (inactive)
CC(C)c1cccc(C(C)C)c1O,113% (inactive),101% (inactive) and 94.5% (inactive),108% (inactive) and 104% (inactive),88% (inactive),116% (inactive) and 94.6% (inactive),104% (inactive) and 105% (inactive),95.1% (inactive) and 88.4% (inactive),112% (inactive) and 113% (inactive),97.9% (inactive) and 85.9% (inactive),107% (inactive) and 90.6% (inactive),,101% (inactive) and 100% (inactive),,106% (inactive) and 112% (inactive),,107% (inactive),112% (inactive) and 101% (inactive),105% (inactive) and 94.9% (inactive),84% (inactive) and 115% (inactive),107% (inactive) and 95.3% (inactive)
COc1cc2c(cc1OC)-c1c3c(cc4c1[C@@H](C2)N(C)CC4)OCO3,87.9% (inactive),66.7% (inactive),43.8% (inactive),9.51% (active),67.3% (inactive),18.6% (inactive),46.9% (inactive),57% (inactive),32.5% (inactive),42.1% (inactive),17.2% (inactive),,,42.5% (inactive),,,76.1% (inactive),80.4% (inactive),11.9% (inactive),44.2% (inactive)
C[C@]12CC[C@H]3[C@@H](C[C@@H]4SC(Nc5cccc(F)c5)=N[C@@]45CC(=O)CC[C@]35C)[C@@H]1CCC2=O,21.8% (inactive),46.4% (inactive),28.5% (inactive),-26.9% (active),20.3% (inactive),1.56% (active),50.5% (inactive),22.9% (inactive),8.58% (active),,-11.9% (active),-22.3% (active),39.6% (inactive),65.5% (inactive),-18.4% (active),60% (inactive),-5.24% (active),35.4% (inactive),-3.78% (active),59.2% (inactive)
